Columns and labels:
Assay in all cases: PBM binding z-score (relative to random genomic background probes); higher = stronger binding; sequences stand for … in GC…GCGATTGACAGCGTAGAATGAAGG
[1] = tested on: FXR:RXRa (NR concentration 270 nM, RXRa partner concentration 90 nM)
Summary of the method: (§1)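 Regression normalization was applied to scanned fluorescence from custom Agilent 4×180K protein-binding microarrays. Before scanning, arrays were incubated 1 h with ligand-free nuclear receptor dimers, and binding was detected with antibodies against each partner (one per run). Binding z-scores use the random background probes as reference.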

[2] = tested on: LXRa:RXRa (NR concentration 270 nM, RXRa partner concentration 90 nM)
Summary of the method: as §1

[3] = tested on: LXRa homodimer (NR concentration 270 nM)
Summary of the method: as §1

[4] = tested on: LXRb:RXRa (NR concentration 270 nM, RXRa partner concentration 90 nM)
Summary of the method: as §1

[5] = tested on: LXRb homodimer (NR concentration 270 nM)
Summary of the method: as §1

[6] = tested on: PPARa:RXRa (NR concentration 270 nM, RXRa partner concentration 90 nM)
Summary of the method: as §1

[7] = tested on: PPARg:RXRa (NR concentration 180 nM, RXRa partner concentration 90 nM)
Summary of the method: as §1

[8] = tested on: PPARg:RXRa 270nM:90nM, anti-RXR (NR concentration 270 nM, RXRa partner concentration 90 nM)
Summary of the method: as §1

[9] = tested on: PPARg:RXRa 30nM:10nM, anti-RXR (NR concentration 30 nM, RXRa partner concentration 10 nM)
Summary of the method: as §1

[10] = tested on: PPARg:RXRa 90nM:30nM, anti-RXR (NR concentration 90 nM, RXRa partner concentration 30 nM)
Summary of the method: as §1

[11] = tested on: PPARg:RXRa DBDmut IVT, anti-RXR (DBD mutation: RXRa K156A/R161A, NR concentration 270 nM, RXRa partner concentration 90 nM)
Summary of the method: as §1

[12] = tested on: PPARg:RXRa IVT, anti-PPARg (NR concentration 270 nM, RXRa partner concentration 90 nM)
Summary of the method: as §1

[13] = tested on: PPARg DBDmut:RXRa IVT, anti-PPARg (DBD mutation: PPARg1 K132A/R137A, NR concentration 270 nM, RXRa partner concentration 90 nM)
Summary of the method: as §1

[14] = tested on: PPARg DBDmut IVT, anti-PPARg (DBD mutation: PPARg1 K132A/R137A, NR concentration 270 nM)
Summary of the method: as §1

[15] = tested on: PPARg homodimer (NR concentration 180 nM)
Summary of the method: as §1

[16] = tested on: PXR:RXRa (NR concentration 270 nM, RXRa partner concentration 90 nM)
Summary of the method: as §1

[17] = tested on: PXR homodimer (NR concentration 270 nM)
Summary of the method: as §1

[18] = tested on: RARa:RXR (NR concentration 270 nM, RXRa partner concentration 90 nM)
Summary of the method: as §1

[19] = tested on: RARa homodimer (NR concentration 270 nM)
Summary of the method: as §1

[20] = tested on: RARb:RXRa (NR concentration 270 nM, RXRa partner concentration 90 nM)
Summary of the method: as §1

Sequence | PBM binding z-score [1] | PBM binding z-score [2] | PBM binding z-score [3] | PBM binding z-score [4] | PBM binding z-score [5] | PBM binding z-score [6] | PBM binding z-score [7] | PBM binding z-score [8] | PBM binding z-score [9] | PBM binding z-score [10] | PBM binding z-score [11] | PBM binding z-score [12] | PBM binding z-score [13] | PBM binding z-score [14] | PBM binding z-score [15] | PBM binding z-score [16] | PBM binding z-score [17] | PBM binding z-score [18] | PBM binding z-score [19] | PBM binding z-score [20]
CCGAGTAGATTATGGGGCATTCAGGCAACGGTGA | 0.0957 | -0.0855 | -0.262 | 0.275 | -0.645 | 0.18 | 0.487 | 0.839 | 0.0845 | 0.412 | 0.855 | 1 | -0.628 | -0.679 | 0.156 | -0.457 | 0.0578 | -0.525 | -0.197 | 0.0647
TAGCCTAGATCATTCAGGGGCCAGTATAGAAAGC | -0.33 | -0.505 | -0.351 | -0.00287 | -0.168 | 0.0623 | 0.276 | 0.125 | -0.256 | -0.407 | 1.21 | 1.03 | -0.343 | 0.115 | -0.77 | -0.495 | -0.234 | 0.0251 | -0.596 | 0.0871
CTCGAAAGGTCGGTTGAAGTGAGTATACGGATAA | 1.48 | 1.58 | -0.00237 | 1.54 | 0.166 | 2.45 | 0.257 | 1.02 | 0.428 | 0.796 | -0.0991 | 0.86 | 0.362 | 0.582 | 0.716 | 1.17 | 0.13 | 1.38 | 0.453 | 3
TTACCAAGGTGAAGGTCGTTGCTCCCTCTGTAGA | 2.26 | 1.91 | 0.0546 | 1.46 | -0.474 | 2.7 | 2.96 | 4.34 | 2.21 | 3.83 | 2.04 | 3.56 | -0.269 | 0.0241 | 1.17 | 1.46 | 0.225 | 1.65 | -0.269 | 2.39
TTACCAAGGTGAAAGGTTGTTGATGCACGCCTTG | 1.23 | 1.15 | -0.416 | 1 | -0.595 | 3.78 | 5.72 | 6.02 | 4.55 | 6.25 | 2.7 | 4.17 | 0.253 | 0.316 | 0.571 | 1.28 | -0.373 | 2.32 | 0.397 | 1.63
CAAACTAGGTCACCGGAAGGTCAACGTCCGCATG | 6.21 | 6.05 | 4.21 | 4.6 | 1.1 | 6.13 | 9.54 | 8.04 | 5.72 | 7.83 | 8.78 | 8.78 | 2.66 | 1.2 | 6.53 | 5.79 | 1.29 | 7.37 | 2.46 | 5.38
TCATTTAGGTAAATGCTAGGTGAAAGTCCGATCT | 0.568 | 0.673 | 0.0938 | 0.395 | 0.604 | 1.41 | 0.312 | 1.97 | 3.57 | 2.65 | 3.13 | 2.44 | 1.71 | 1.17 | 0.343 | 0.445 | -0.0267 | 0.799 | 0.628 | 0.562
